Test results from paper PMC7819943, “Rice protein-binding microarrays: a tool to detect cis-acting elements near promoter regions in rice”.
In all, about 39,000 sequences were measured (“fluorescence intensity (a.u.)”: median about 4,300, highest 2% from about 39,000 on). For the sample, the highest values were picked, then their nearest neighbours and some sequences at random.

Target: T1, OsSMF1 (Oryza sativa, UniProt Q6ZLB0 1-436)
T1 sequence: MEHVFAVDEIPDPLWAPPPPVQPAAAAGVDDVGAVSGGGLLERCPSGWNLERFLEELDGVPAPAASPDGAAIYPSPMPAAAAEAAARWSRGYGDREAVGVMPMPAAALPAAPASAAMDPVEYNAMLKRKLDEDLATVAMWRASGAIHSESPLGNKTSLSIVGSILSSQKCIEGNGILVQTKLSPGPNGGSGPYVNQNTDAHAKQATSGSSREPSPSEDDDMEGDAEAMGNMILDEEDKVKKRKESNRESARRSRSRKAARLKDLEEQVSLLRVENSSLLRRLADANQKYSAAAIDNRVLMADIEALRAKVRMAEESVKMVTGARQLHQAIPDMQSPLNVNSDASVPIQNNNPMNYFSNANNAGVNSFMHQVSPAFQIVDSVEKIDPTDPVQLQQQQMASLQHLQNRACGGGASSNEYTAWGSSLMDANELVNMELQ
Assay: protein-binding microarray (RPBM); PBS, 2% BSA, 51.3 ng/ul salmon testes DNA, 50 uM zinc acetate, 200 nM TF, 25 C, 1 h; high values mean tight binding
Conditions: protein: recombinant; tags: N-terminal polyhistidine and DsRed monomer fusion (pET32a); chain copies: 2; label: CyDye5-dUTP incorporated in the synthesized complementary strand; 3' TTTTT single-stranded linker to array surface; dsDNA, one strand shown
How it was run: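 Binding signal here means per-feature fluorescence intensity in arbitrary units. The values were read on an Axon 4000B scanner after a custom Agilent array, double-stranded by primer extension with Cy5-dUTP, was incubated with 200 nM protein at 25 °C for 1 h in PBS with 2% BSA, salmon testes DNA and 50 µM zinc acetate, then washed. The proteins were transcription factors with an N-terminal polyhistidine tag and DsRed, expressed in E. coli BL21-CodonPlus and purified on Ni–NTA.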

Sequence	binding signal
CACGAGCTGGTGGGCATCGAGGACTCCACACACGCGCATCCGGAGTCACCTAGTGCAG	42800 fluorescence intensity (a.u.)
GCTGGTTTGATTAGATCTTCATCCCACGTGGCATTGACGTCGGAGTCACCTAGTGCAG	25100 fluorescence intensity (a.u.)
TTCAGGATGAATGGTACGTAACATGATAGGACACTATTCACGGAGTCACCTAGTGCAG	48700 fluorescence intensity (a.u.)
GGAGCGCGGACTCGCCGGCCAGCCGCGTCACGCGCTGGCGCGGAGTCACCTAGTGCAG	6650 fluorescence intensity (a.u.)
GTTAGTGCCACGTGGCGCCTTCCCATTCGACCGCCGCCCGCGGAGTCACCTAGTGCAG	42100 fluorescence intensity (a.u.)
GAAAGCTAGAAGAGAAATTGACCTGGATTGAGTTTTGTGCCGGAGTCACCTAGTGCAG	4170 fluorescence intensity (a.u.)
TAACTTTGGAACAGGCTGATAAGGGTGGATCCTGCGGTTGCGGAGTCACCTAGTGCAG	3440 fluorescence intensity (a.u.)
ACAGGTAGCTCCATATCTTGTTCATATTGACATACACAATCGGAGTCACCTAGTGCAG	31500 fluorescence intensity (a.u.)
TCGGCGGTCGTGGAGGTGGTGGCAGGCGGTCGTGGCGGAGCGGAGTCACCTAGTGCAG	3990 fluorescence intensity (a.u.)
CGCGAAAGGCGTGAAACCAGTGCACGCATCACCCATCTCGCGGAGTCACCTAGTGCAG	3400 fluorescence intensity (a.u.)
TGCTGCTCTTGACACCACGTCGTTGCTGCCCTGCTTCCACCGGAGTCACCTAGTGCAG	3810 fluorescence intensity (a.u.)
AGACTGAAAGAGAGAGGAAGGAAGAGAGATGACGTGGCATCGGAGTCACCTAGTGCAG	35800 fluorescence intensity (a.u.)
ACCTCCGGCCCACGGACGCGACGCGCTTACACACATGGCCCGGAGTCACCTAGTGCAG	3580 fluorescence intensity (a.u.)
ATACAAGACAAATCGATTAACATAAGATCGATATATCGCTCGGAGTCACCTAGTGCAG	24700 fluorescence intensity (a.u.)
CCAAGTTCGGCTGGTCGCCACGCCACCCATCTCCATCTTCCGGAGTCACCTAGTGCAG	4140 fluorescence intensity (a.u.)
ATCACGTGATTAAAACAGTAATTATCGAGCACGGAAGGAACGGAGTCACCTAGTGCAG	40600 fluorescence intensity (a.u.)
CTCCGCAGTCGTAGGCCCACGCGAACCATTCCGTGTGCAACGGAGTCACCTAGTGCAG	52000 fluorescence intensity (a.u.)
GCATGCAGGGCATGGCGAGACGGTGACGTGCTCCAAGGCGCGGAGTCACCTAGTGCAG	4760 fluorescence intensity (a.u.)
GCTTATCGATAAACTCAGTGTATTTGCATTCAAATTTTGACGGAGTCACCTAGTGCAG	3660 fluorescence intensity (a.u.)
TTATTAATATATTTAATTTAATGATCCGAGATAACATATCCGGAGTCACCTAGTGCAG	35600 fluorescence intensity (a.u.)
CCACCATGGCATGCCACGTCAACACACAGAGTGGGTTGGACGGAGTCACCTAGTGCAG	17900 fluorescence intensity (a.u.)
TGCGCCGTCTGCGTCAGCGTGCCTCGTCGCAGTCGCAGGCCGGAGTCACCTAGTGCAG	6400 fluorescence intensity (a.u.)
GCCGATCCCCGAGGAGGGCGGCGACGTGGAAGGGGAGGGCCGGAGTCACCTAGTGCAG	4090 fluorescence intensity (a.u.)

Sequence	binding signal
ACAAAATTTATTTCCAGGTGGCGTCTCCTCATTGGCCAGCCGGAGTCACCTAGTGCAG	4370 fluorescence intensity (a.u.)
GCTCATAGAGCTACACACTGATGACAAGACATAAGGGAAGCGGAGTCACCTAGTGCAG	4350 fluorescence intensity (a.u.)
ACAGTAGCACCGGAAAGCTGCATGTGAAGTCTAGTCAACGCGGAGTCACCTAGTGCAG	4250 fluorescence intensity (a.u.)
TTTGCATTGACTTGATATAGTATGTCACCATCACACTATCCGGAGTCACCTAGTGCAG	5460 fluorescence intensity (a.u.)
GCATCGCCATCGCCGCGTGGTGGCGCACCATTCGCGTCACCGGAGTCACCTAGTGCAG	5300 fluorescence intensity (a.u.)
GAATCAGTAAATAAAGCGCTAGGTTTAATGATGTCATGGACGGAGTCACCTAGTGCAG	6840 fluorescence intensity (a.u.)
CAGGGCAGCGGCAGGTGGGGAGGAGGCCGGCGGGTCGGCGCGGAGTCACCTAGTGCAG	3470 fluorescence intensity (a.u.)
AAGAGATCCTTGTGTTTCGGAAGAATTTTGGTTGGTGTATCGGAGTCACCTAGTGCAG	23500 fluorescence intensity (a.u.)
GCCGAAACGCGAAGTGACAGTGACAAGGGAAGGACGGCCCCGGAGTCACCTAGTGCAG	3220 fluorescence intensity (a.u.)
GACGATCAAGATCGACACGACCAACGTGGCATGTTGCGTACGGAGTCACCTAGTGCAG	9470 fluorescence intensity (a.u.)
TGCGCCGCCGCCGCCGCCGCCGCTGCGGCGTGCATCCGCCCGGAGTCACCTAGTGCAG	37400 fluorescence intensity (a.u.)
TAGCCAGGAGGGAGGTGGCAAAACAGAATGATGGGAGGGACGGAGTCACCTAGTGCAG	3220 fluorescence intensity (a.u.)
GCTTTGCATAGGCACTTTCAAAACTAGATATTAGTAACGCCGGAGTCACCTAGTGCAG	51000 fluorescence intensity (a.u.)
TGAAATGCTATGTTGGTCCAGACTTCCGCTACGAAGGAGACGGAGTCACCTAGTGCAG	65100 fluorescence intensity (a.u.)
CAAACAATATTCTTTTGTGACTAGATCAAGCCGTAGTGTTCGGAGTCACCTAGTGCAG	3650 fluorescence intensity (a.u.)
TAAAGAAAGAAAAGACATTAATAAAGCAGCAAAGAAAAGACGGAGTCACCTAGTGCAG	46000 fluorescence intensity (a.u.)
CACGATCCATCATATCGCTTGAGCTAGCCACAACACACAACGGAGTCACCTAGTGCAG	22100 fluorescence intensity (a.u.)
CATCGGACGGCCCATGTAGCCCAACTCCTCCGCTGCCACGCGGAGTCACCTAGTGCAG	3410 fluorescence intensity (a.u.)
ATTTTCGTGTGCAGTATATGTGTTCCCAACCCTGAGAGCCCGGAGTCACCTAGTGCAG	3620 fluorescence intensity (a.u.)
ACACACACACACACCCACCACACCACCCCGGCCGCTTCCGCGGAGTCACCTAGTGCAG	3210 fluorescence intensity (a.u.)
CTAAAACTCAACATATAAACATGCCACCTCATCATCTATACGGAGTCACCTAGTGCAG	7400 fluorescence intensity (a.u.)
TTGGAAGTTTATGTGTGTAGAAAAGTTTTGATGTAATGAACGGAGTCACCTAGTGCAG	44400 fluorescence intensity (a.u.)
